# Bioassay records (PubChem BioAssay)
# ATXN2 expr inh – Primary qHTS for Inhibitors of ATXN expression | HEK-293 ATXN2-luciferase reporter, luminescence, 24 h | Potency, µM (titrated, usually from 57 µM), without a hit: top-dose activity change, negative = inhibition, most hits filed as inhibitors | 360,000 compounds, 0.72% hits | AID 1745845, 2022; further: on the % scale 0 is the no-effect control and ±100 the full control effect; nearly all actives have a fitted effect of over 55% in size
#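 ATXN2-luciferase reporter cells (luciferase flanked by upstream and downstream ATXN2 gene portions) were treated 24 h at 37 °C with compounds at up to 57 uM. SteadyGlo luminescence gave expression; GF-AFC fluorescence gave viability.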
# ATXN viability – Viability Counterscreen for Primary qHTS for Inhibitors of ATXN expression; S2 cells (HEK-293 line with an ATXN2-luciferase reporter) viability, CellTiter-Fluor protease fluorescence, 24 h; Potency, µM (top dose mostly 56.7 µM), usual class: cytotoxic; 400,000 compounds, 0.49% hits; further: nearly all actives have a fitted effect of over 40% in size
# VP16 counter – VP16 counterscreen qHTS for inhibitors of ROR gamma transcriptional activity; Drosophila S2 Gal4-VP16 UAS-luciferase, luminescence, 20 h; Potency, µM (series often up to 53.6 µM), without a hit: at the top dose activity, negative = inhibition, most hits filed as inhibitors; 310,000 compounds, 3.5% hits;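 further: Gal4-VP16 expression switched on by copper sulfate through the metallothionein promoter; on the % scale 0 is the no-effect control and ±100 the full control effect; nearly all actives have a fitted effect of over 50% in size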
# TGFb inhibitor – qHTS for Inhibitors of TGF-b. AID 588855, 2011. Potency, µM (doses to about 46.1 µM), for the others: top-dose activity, negative = inhibition, most hits filed as inhibitors. HepG2 CAGA-GFP TGF-b/SMAD3 reporter, GFP fluorescence, 18 h; TGF-beta stimulated, 500 pg/mL final. 410,000 compounds, 1.2% hits; further: on the % scale 0 is the no-effect control and ±100 the full control effect; nearly all actives have a fitted effect of over 65% in size
#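 Cell-based qHTS in HEPG2 carrying a CAGA-GFP Smad reporter; compounds added before 500 pg/mL final TGF-beta, 18 h incubation at 37 degrees C, GFP fluorescence quantified per cell by imaging cytometry.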
# RORg inh – qHTS for inhibitors of ROR gamma transcriptional activity. Nuclear receptor ROR-gamma (Mus musculus), P51450. Drosophila S2 Gal4-RORgamma UAS-luciferase reporter, 20 h. Potency, µM (doses to about 53.6 µM), for inactives: at the top dose activity change, negative = inhibition, actives largely listed as inhibitors. 310,000 compounds, 5.4% hits. AID 2551, 2010; further: on the % scale 0 is the no-effect control and ±100 the full control effect; nearly all actives have a fitted effect of over 60% in size
# Target sequence (P51450 whole entry, looked up, the tested form may be a part): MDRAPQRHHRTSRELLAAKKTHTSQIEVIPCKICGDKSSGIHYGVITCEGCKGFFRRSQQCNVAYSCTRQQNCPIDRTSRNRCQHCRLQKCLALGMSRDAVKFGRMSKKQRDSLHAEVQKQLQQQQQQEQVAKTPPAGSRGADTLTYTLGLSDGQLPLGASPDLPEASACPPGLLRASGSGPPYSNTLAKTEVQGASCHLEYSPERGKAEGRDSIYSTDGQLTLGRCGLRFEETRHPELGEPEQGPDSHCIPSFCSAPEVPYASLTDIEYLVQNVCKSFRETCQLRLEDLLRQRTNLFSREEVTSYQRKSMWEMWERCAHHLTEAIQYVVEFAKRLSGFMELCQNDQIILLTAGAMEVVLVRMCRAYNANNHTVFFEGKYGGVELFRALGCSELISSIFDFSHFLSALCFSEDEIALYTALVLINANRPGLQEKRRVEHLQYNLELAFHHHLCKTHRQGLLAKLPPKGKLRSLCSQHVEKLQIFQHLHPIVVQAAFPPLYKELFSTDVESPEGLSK
#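 ROR gamma transcriptional activity was tracked as Gal4-UAS luciferase output in stably transfected Drosophila Schneider cells, with compound added 1 hr before 700 uM copper sulfate induction and a 20 hr ambient-temperature incubation.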
# HepG2 tox – qHTS for Inhibitors of TGF-b: Cytotox Counterscreen; 410,000 compounds, 0.76% hits; AID 588856, 2011; Potency, µM (highest dose often 46.1 µM), without a hit: at the highest dose activity change, negative = cytotoxicity, most hits filed as cytotoxic; HepG2 CAGA-GFP viability, ATP luminescence, 18 h
#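 HepG2 CAGA-GFP cells (1000/well, DMEM with 1% FBS) received compound, then TGF-beta at 500 pg/mL final, and were incubated 18 hours at 37 degrees C. Viability was read by CellTiter-Glo luminescence. Media-only wells were set as complete cell-killing and DMSO as no toxicity.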
# * = called active by the depositor; i = inactive; ? = inconclusive; · = no result given; [ ] = remark or other dose. The list is not random: actives were taken first. Their share in the collection is about 6.1%. The call rests on the fitted dose curve; in most records, active means well fitted curve in the direction sought with a large enough effect; inconclusive means small, poorly fitted or top-dose-only effect, or another doubt; inactive means no such curve, though single readings can be large; an effect the other way counts as inactive or inconclusive. Potency means the concentration at half of the fitted maximal effect.
SMILES,ATXN2 expr inh,ATXN viability,VP16 counter,TGFb inhibitor,RORg inh,HepG2 tox
CCOC(=O)N1CCc2c(sc(NCc3ccc(OC)c(OC)c3OC)c2C(=O)Nc2ccc(OC)cc2OC)C1,-9%,i,·,-34%,·,-14%
O=C(Nc1cccc(-c2nc3ccccc3s2)c1)C1=COCCO1,36%,i,1%,-29%,27%,-11%
C=CCC(Nc1ccco1)c1ccccc1 (centres undefined),-12%,i,18µM*,-5%,4%,-28%
COc1ccc(Cl)cc1NC(=O)C/C(C)=N/NC(=O)CCc1ccccc1,-28%,i,13%,-3%,?,5%
O=c1[nH]cnc2scc(-c3ccc(Br)cc3)c12,-6%,i,2%,7%,-7%,0%
CCc1ccc(CNC(=O)CC2C(=O)NCCN2Cc2ccccc2F)nc1 (centres undefined),-36%,i,?,-1%,10µM*,-3%
COc1ccccc1C(=O)Nc1nc2ccccc2s1,?,i,1µM*,-21%,0.63µM*,11µM*
COc1ccccc1COC(=O)Nc1c(C)nn(C)c1Cl,-5%,i,-1%,0%,37%,1%
Cc1ccccc1S(=O)(=O)Oc1cccc2c(O)cccc12,4%,?,?,-32%,7.1µM*,-23%
N#Cc1nc(-c2cccs2)oc1NCCc1ccccc1,7%,i,20%,-9%,43%,-20%
COc1ccc(OC)c(NC(=O)CSc2ncnc3c2cnn3-c2ccccc2Cl)c1,-32%,i,1.4µM*,-33%,?,3%
CCC(=O)Nc1nnc(-c2ccc(Cl)s2)o1,·,i,13µM*,-18%,7.1µM*,-10%
O=C(O)[C@H]1O[C@H](Oc2cc3oc(-c4ccccc4)cc(=O)c3c(O)c2O)[C@H](O)[C@@H](O)[C@H]1O,-19%,·,·,·,·,·
O=C(NCCCN1CCOCC1)c1cnn(-c2ncc3c(n2)-c2ccccc2CC3)c1C1CC1,·,i,·,·,·,·
O=C1N/C(=N\N=C\c2cccs2)SC1Cc1ccc(Cl)cc1 (centres undefined),-13%,i,0.63µM*,-19%,1.1µM*,-26%
COc1cc2c(cc1OC)C(=O)C(Br)CC2 (centres undefined),·,?,·,?,·,16µM*
CC(C)N1CCc2c(sc(NC(=O)c3ccc4ccccc4c3)c2C(N)=O)C1,-23%,i,?,7%,?,11µM*
COc1cc(/C=N/n2c(-c3ccccc3)n[nH]c2=S)ccc1O,·,i,1%,10%,2%,-14%
CCc1nn(CC(=O)NC(C)C)c(=O)c2cc3cc(F)ccc3n12,0%,i,·,0%,·,1%
COc1ccc(/C=C/C(=O)NC(=S)N2CCN(c3ccccn3)CC2)cc1,6%,i,13µM*,-6%,2.5µM*,-2%
CC1CN(CCNC(=O)C2CCCc3c2[nH]c2ccccc32)Cc2ccccc2O1 (centres undefined),·,i,·,·,·,·
Cc1cc2nc3c(=O)[nH]c(=O)nc-3n(C)c2cc1C=O,·,·,2%,·,10µM*,·
CCN(C(=O)Nc1cccc(Cl)c1)c1ccccc1,-18%,i,13%,-15%,-1%,-2%
c1ccc(-c2nnc(-c3c[nH]c4ccccc34)nc2-c2ccccc2)cc1,-9%,i,-20%,?,-1%,9%
Cc1c(C(=O)N2CCOCC2)sc(NC(=O)CCl)c1C#N,-12%,i,?,0%,13µM*,-8%
SMILES,ATXN2 expr inh,ATXN viability,VP16 counter,TGFb inhibitor,RORg inh,HepG2 tox
Cc1ccc(NC(=S)Nc2ccc(Cl)c(Cl)c2)c(OC(F)F)c1,?,?,?,?,?,-31%
CCc1ccc(CNC(=O)c2ccc3nc(C4CCCCC4)oc3c2)nc1,·,·,11µM*,·,6.3µM*,·
CC(C)NC(=O)c1cc(-c2cccs2)nc2ccccc12,·,?,-13%,-10%,10%,-1%
S=c1[nH]nc(CSCCOc2ccc(Cl)cc2Cl)o1,9%,i,3.2µM*,-1%,4µM*,-39%
Cc1ccc(Cl)cc1NS(=O)(=O)c1ccc2c(c1)NC(=O)CCS2,?,i,·,-1%,·,-31%
Cc1cc(=O)[nH]c(N/N=C/c2sccc2C)n1,18%,i,-22%,14%,-43%,11%
O=C(Nc1nccs1)c1ccc(Cl)s1,12%,i,-93%,-18%,10µM*,-13%
CCC1(c2ccccc2)NC(=S)N(c2cccc(C)c2C)N1 (centres undefined),-1%,i,7.9µM*,20%,1.3µM*,-7%
CCOC(=O)c1cccc(NC(=O)c2oc3c(c2C)-c2nn(CC)cc2CC3)c1,·,·,·,-14%,·,-43%
COc1cc(=O)n2c(c1C(=O)N(C)Cc1nonc1C)CCN(Cc1cccc(Cl)c1)CC2,·,i,·,·,·,·
CC(=O)NC12CC3CC(C1)CC(C(=O)N(C)Cc1cccc(Cl)c1Cl)(C3)C2,-26%,i,7.1µM*,?,?,-35%
S=c1c2c(nc3nc[nH]n13)CCC2,·,6.3µM*,0.89µM*,10µM*,?,-64%
Brc1ccc(-c2cn3nc4c(nc3n2)CCCC4)cc1,-20%,?,?,23%,?,-11%
COc1ccc(NC(=S)NCCc2c(C)[nH]c3ccc(OC)cc23)cc1,12%,i,?,4%,5.6µM*,-15%
Cc1cc(-c2n[nH]c(=S)o2)c(C)n1-c1ccccc1,21%,i,?,-3%,13µM*,-5%
Cc1ccc(/C=C2\SC(=S)N(CCCC(=O)N3CCOCC3)C2=O)cc1,?,?,?,4%,3.2µM*,0%
COc1ccc(OC)c(-c2ccnc(-n3ncc(C(=O)NC(C)(C)CO)c3C3CC3)n2)c1,·,i,·,·,·,·
Cc1cc(C)cc(NC(=S)N2CCN(S(=O)(=O)c3ccccc3)CC2)c1,-3%,i,?,0%,11µM*,5%
